# The supplement of paper PMC8975748
# Structures can show the parent of a compound that is named as a salt.
# System: Saccharomyces cerevisiae BY4741 SeMeCo community
# Test: z-score of subpopulation abundance vs DMSO median, subpopulation auxotrophic for L; higher = larger share of this subpopulation than in DMSO controls
# Settings: 10 µM; 24 h; SM minimal medium; subpopulation (auxotrophy): L
# Outline: (§1)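 A community of Saccharomyces cerevisiae BY4741 was built from four plasmids that each restored one auxotrophy and encoded a distinct fluorescent protein. Pre-grown overnight to OD600 1.0 and diluted to 0.3, it was dispensed at 70 µl into 384-well plates acoustically predosed with library drugs for a final 10 µM, and grown 24 h in minimal SM medium. Cells were then paraformaldehyde-fixed and imaged by automated confocal microscopy. Thresholds and autofluorescence correction came from single-auxotroph fluorescent strains, and each subpopulation's abundance was scored as a z-score relative to the vehicle-well median.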
row,Structure (SMILES),z-score of subpopulation abundance
1,Nc1ccc(S(=O)(=O)c2ccc(N)cc2)cc1 [Dapson],0.59
2,CN(C)CC(c1ccc(O)cc1)C1(O)CCCCC1 (centres undefined) [Desvenlafaxine],-0.35
3,CN(C)CCC=C1c2ccccc2C(C)(C)c2ccccc21 [Melitracen hydrochloride],-0.61
4,Oc1cccc(O)c1 [Resorcinol],-0.23
5,C#C[C@]1(O)CC[C@H]2[C@@H]3CCC4=CCCC[C@@H]4[C@H]3C(=C)C[C@@]21CC [Desogestrel],-0.12
6,C[C@]1(COc2ccc(N3CCC(Oc4ccc(OC(F)(F)F)cc4)CC3)cc2)Cn2cc([N+](=O)[O-])nc2O1 [Delamanid],1.53
7,NC[C@H]1O[C@H](O[C@H]2[C@H](O)[C@@H](O[C@H]3O[C@H](CO)[C@@H](O)[C@H](N)[C@H]3O)[C@H](N)C[C@@H]2N)[C@H](O)[C@@H](O)[C@@H]1O [Kanamycin sulfate],1.91
8,Cn1nnnc1SCC1=C(C(=O)O)N2C(=O)[C@@H](NC(=O)[C@H](OC=O)c3ccccc3)[C@H]2SC1 [Cefamandole nafate],0.3
9,Cc1c(OCC(F)(F)F)ccnc1C[S@@+]([O-])c1nc2ccccc2[nH]1 [Dexlansoprazole],0.56
10,CCC(=O)O[C@@H]1CC(=O)O[C@H](C)C/C=C/C=C/[C@H](O)[C@H](C)C[C@H](CC=O)[C@H](O[C@@H]2O[C@H](C)[C@@H](O[C@H]3C[C@@](C)(O)[C@@H](OC(=O)CC)[C@H](C)O3)[C@H](N(C)C)[C@H]2O)[C@H]1OC [Midecamycin],-0.17
11,CN1CCN(CC(=O)N2c3ccccc3C(=O)Nc3cccnc32)CC1 [Pirenzepine dihydrochloride],-0.62
12,CC1(C)S[C@@H]2[C@H](NC(=O)Cc3ccccc3)C(=O)N2[C@H]1C(=O)O [Benzathine penicilline],-0.58

# System: Saccharomyces cerevisiae BY4741 SeMeCo community
# Test: z-score of subpopulation abundance vs DMSO median, subpopulation auxotrophic for U; higher = larger share of this subpopulation than in DMSO controls
# Settings: 10 µM; 24 h; SM minimal medium; subpopulation (auxotrophy): U
# Outline: as §1
row,Structure (SMILES),z-score of subpopulation abundance
1,Nc1ccc(S(=O)(=O)c2ccc(N)cc2)cc1 [Dapson],0.04
2,CN(C)CC(c1ccc(O)cc1)C1(O)CCCCC1 (centres undefined) [Desvenlafaxine],0.57
3,CN(C)CCC=C1c2ccccc2C(C)(C)c2ccccc21 [Melitracen hydrochloride],-0.05
4,Oc1cccc(O)c1 [Resorcinol],0.1
5,C[C@]1(COc2ccc(N3CCC(Oc4ccc(OC(F)(F)F)cc4)CC3)cc2)Cn2cc([N+](=O)[O-])nc2O1 [Delamanid],-0.77
6,NC[C@H]1O[C@H](O[C@H]2[C@H](O)[C@@H](O[C@H]3O[C@H](CO)[C@@H](O)[C@H](N)[C@H]3O)[C@H](N)C[C@@H]2N)[C@H](O)[C@@H](O)[C@@H]1O [Kanamycin sulfate],-0.55
7,Cn1nnnc1SCC1=C(C(=O)O)N2C(=O)[C@@H](NC(=O)[C@H](OC=O)c3ccccc3)[C@H]2SC1 [Cefamandole nafate],0.1
8,Cc1c(OCC(F)(F)F)ccnc1C[S@@+]([O-])c1nc2ccccc2[nH]1 [Dexlansoprazole],-0.65
9,CCC(=O)O[C@@H]1CC(=O)O[C@H](C)C/C=C/C=C/[C@H](O)[C@H](C)C[C@H](CC=O)[C@H](O[C@@H]2O[C@H](C)[C@@H](O[C@H]3C[C@@](C)(O)[C@@H](OC(=O)CC)[C@H](C)O3)[C@H](N(C)C)[C@H]2O)[C@H]1OC [Midecamycin],-0.73
10,CCOc1ccc2nc3cc(N)ccc3c(N)c2c1 [Ethacridine lactate monohydrate],-8.13
11,CN1CCN(CC(=O)N2c3ccccc3C(=O)Nc3cccnc32)CC1 [Pirenzepine dihydrochloride],-0.46
12,CC1(C)S[C@@H]2[C@H](NC(=O)Cc3ccccc3)C(=O)N2[C@H]1C(=O)O [Benzathine penicilline],-0.09
